This note sets out measurements from PubChem BioAssay (NCI).

What all share (assay): NCI-60 one-dose screen, 48 h (100 = growth as untreated, 0 = no growth, -100 = all killed)
What all share (conditions): 10 µM unless noted

The test system of assay [1] is NCI-H23 lung.
In assay [2] the test system is NCI-H226 lung.
Assay [3] has as its system NCI-H322M lung.
The subject of assay [4] is HOP-62 NSCLC.
In assay [5] the test system is NCI-H460 lung.
For assay [6], the system named is HOP-92 NSCLC.
Assay [7] has as its system NCI-H522 lung.
Assay [8] has as its system A549/ATCC NSCLC.
For assay [9], the system named is 786-0 renal.
In assay [10] the test system is COLO 205 colon.
For assay [11], the system named is DU-145 prostate.
The subject of assay [12] is K-562 leukemia.
Assay [13] has as its system MALME-3M melanoma.
Assay [14] has as its system MDA-MB-231 breast.
Assay [15] concerns RXF 393 renal.
In assay [16] the test system is SF-268 CNS.
Assay [17] has as its system SF-295 CNS.
Assay [18] concerns UACC-257 melanoma.
Assay [19] concerns M14 melanoma.
In assay [20] the test system is SF-539 CNS.

About 83,000 compounds went through this panel and 20% of them were active in at least one assay; those are over-represented in the sample as a whole.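 Growth was measured after 48 h exposure to one concentration of compound in 96-well plates. Values under 10 count as active.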 Values without a mark were called inactive. Calls of active or inactive are those of the source.

For `O=C(/C=C/c1cc(-c2ccc3c(c2)OCO3)n[nH]1)c1ccc2c(c1)OCO2`, the growth was 94.6% in assay [1]; 89.4% in assay [2]; 86.6% in [3]; 96.9% in assay [4]; 97.5% in assay [5]; 77.7% in assay [6]. The growth was 72% in assay [7]; 90.7% in assay [8]; 99.2% in [9]; 97.7% in [10]; 104% in [11]; 82.6% in [12]. The growth in [13] was 106%; in assay [14], 92.4%; in assay [15], 94.4%; in assay [16], 93.3%; in assay [17], 97%; in assay [18] it was 96.1%. In assay [19], the growth was 99.6%.

Take `COc1ccc(-c2nc3sc(-c4cc(OC)c(OC)c(OC)c4)nn3c2/C=C2/C(=O)Nc3ccc(F)cc32)cc1`: the growth in [1] is 2.52% (active); in assay [2] it was 110%; in [3], -59.4% (active); in assay [4], 4.69% (active); in assay [5], -26.6% (active); in assay [6] it was -58.8% (active). The growth in [7] is 8.56% (active); in assay [8], -63.6% (active); in assay [9], -50.3% (active); in assay [10], -43.8% (active); in assay [11], -61.9% (active); in assay [12], 19.9%. Further, the growth in assay [13] was -48.3% (active); in assay [14], -31% (active); in assay [15] it was -32% (active); in [16], -7.6% (active); in [17], -17.2% (active); in assay [20] it was 97.7%. The growth in [18] is -25% (active); in assay [19], -53.4% (active).

Turning to `C=C1C(=O)O[C@H]2[C@H]1CC/C(Cn1cc(-c3cccc(Cl)c3)nn1)=C\CC[C@@]1(C)O[C@@H]21`, the growth in [1] was -35% (active); in assay [2], -57.9% (active); in [3] it was 66.2%; in [4] it was -38.4% (active); in [5], 16.6%; in assay [6], -73.2% (active). Moreover, the growth in assay [7] is -74.4% (active); in assay [8] it was 31%; in assay [9], -83.9% (active); in [10], -79.5% (active); in assay [11] it was -99.4% (active); in assay [12] it was 0.665% (active). Further, the growth in [13] was -77.3% (active); in assay [14], -54.1% (active); in assay [15], -88.4% (active); in assay [16], -47.9% (active); in assay [17] it was 72.4%; in assay [20], -76.7% (active). Moreover, the growth in assay [19] was -56.4% (active).

On to `O=[N+]([O-])c1cc(S(=O)(=O)Oc2ccccc2)ccc1Cl`, for which the growth in assay [1] was 30.7%; in assay [2] it was 75.3%; in [3] it was -13.3% (active); in [4], 54%; in assay [5], 1.7% (active); in assay [6], 24.1%. In addition, the growth in assay [7] is 14.3%; in assay [8], 88.4%; in assay [9], 24.1%; in [10] it was 5.56% (active); in [11] it was -81% (active); in assay [12], 1.22% (active). For the same compound, the growth was -68.8% (active) in assay [13]; 40.7% in assay [14]; 35% in [15]; 24.2% in [16]; 28.7% in [17]; 45.4% in assay [18]. Moreover, the growth in assay [19] was -21.5% (active).

Consider `Cc1ccc(N2CCN(C(C)C(N)=O)CC2)cc1` (centres undefined), for which the growth was 104% in assay [1]; 109% in [2]; 116% in assay [3]; 109% in assay [4]; 121% in [5]; 123% in assay [6]. Further, the growth in assay [7] was 90.7%; in assay [8], 113%; in [9], 103%; in assay [10], 122%; in assay [11], 116%; in assay [12], 114%. Also, the growth in assay [13] is 107%; in [14] it was 102%; in assay [15], 111%; in assay [16], 100%; in [17], 103%; in assay [20] it was 110%. Besides, the growth was 127% in [18] and 99.2% in [19].

`CN(C)CCCC(C#N)c1ccccc1` (centres undefined): the growth in assay [1] is 103%; in [2] it was 107%; in assay [3], 115%; in assay [4], 103%; in assay [5] it was 116%; in assay [6], 105%. Besides, the growth was 119% in assay [7]; 105% in [8]; 97.9% in assay [9]; 119% in [10]; 122% in assay [11]; 99.1% in assay [12]. Also, the growth in [13] was 131%; in [14] it was 112%; in assay [15] it was 115%; in assay [16], 114%; in assay [17], 110%; in assay [18] it was 104%. For the same compound, the growth in assay [19] is 104%.

Regarding `COc1cc(Cn2cc3c(c2)-c2oncc2CC3)cc(OC)c1OC`, the growth in assay [1] is 15.7%; in [2], 17.7%; in assay [3], -2.65% (active); in assay [4] it was 42.1%; in assay [5], 3.87% (active); in assay [6] it was 56.4%. Also, the growth in assay [7] was -20% (active); in assay [8], 29.6%; in assay [9] it was 12.8%; in [10], -67.2% (active); in assay [11], -11% (active); in assay [12], 12%. Besides, the growth was 56.5% in assay [13]; 28.9% in [14]; 46.1% in assay [15]; 18.4% in [16]; -3.52% (active) in assay [17]; 81.2% in assay [18]. Also, in assay [19], the growth was 10.7%.

Consider `Cc1cc(C)n(-c2nnc3n2N=C(c2ccc(-c4ccccc4)cc2)CS3)n1`, for which the growth in [1] was 75.7%; in assay [2], 68.4%; in assay [3], 71.1%; in assay [4], 54.7%; in [5] it was 45.1%; in assay [6] it was -2.12% (active). Also, the growth in assay [7] is 29.2%; in [8], 31.5%; in assay [9], 59.9%; in assay [10] it was 39.8%; in [11] it was 66.2%; in [12], 6.94% (active). Also, the growth was 43.5% in [13]; 51.1% in [14]; 5.5% (active) in assay [15]; 56.7% in assay [16]; 38.7% in assay [20]; 53.7% in assay [18]. The growth in [19] is 30%.
